# Compounds with a hit are over-represented: about 6.5% of the library has one in this group of screens.
# HT1080NT lethal: qHTS for induction of synthetic lethality in tumor cells producing 2HG: qHTS for the HT-1080-NT fibrosarcoma cell line. HT-1080-NT fibrosarcoma viability, CellTiter-Glo ATP luminescence, 48 h. Potency, µM (doses to about 46.1 µM), for inactives: at the top dose activity, negative = less viability, usual class: cytotoxic. 1.6% of 360,000 active;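 further: NT is the 2HG producing partner of a matched IDH1 knockdown line; potency means the concentration at half of the fitted maximal effect; 0% = DMSO-treated cells and -100% = media-only wells without cells; nearly all actives have a fitted effect of over 55% in size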
#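 Luminescent CellTiter-Glo readout after 48 hours of compound exposure at 37 degrees C defined viability of HT-1080-NT cells. Activity was normalized to DMSO wells and cell-free media wells; concentration-response curves were fitted and assigned curve classes.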
# HepG2 tox: qHTS for Inhibitors of TGF-b: Cytotox Counterscreen | HepG2 CAGA-GFP viability, ATP luminescence, 18 h | Potency, µM (doses to about 46.1 µM), without a hit: at the highest dose activity change, negative = cytotoxicity, hits mostly cytotoxic | 0.76% of 410,000 active | AID 588856, 2011; further: potency means the concentration at half of the fitted maximal effect
#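 HepG2 CAGA-GFP cells (1000/well, DMEM with 1% FBS) received compound, then TGF-beta at 500 pg/mL final, and were incubated 18 hours at 37 degrees C. Viability was read by CellTiter-Glo luminescence. Media-only wells were set as complete cell-killing and DMSO as no toxicity.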
# HT1080 IDH1KD tx: qHTS for induction of synthetic lethality in tumor cells producing 2HG: qHTS for the HT-1080-IDH1KD cell line. HT-1080 IDH1 knockdown viability, ATP luminescence, 48 h. Potency, µM (highest dose often 46.1 µM), for inactives: at the top dose activity, negative = toxicity, usual class: cytotoxic. 2% of 360,000 active;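 further: potency means the concentration at half of the fitted maximal effect; 0% = DMSO wells and -100% = cell-free medium wells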
#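 Assay cells: HT-1080 with IDH1 knockdown, 750 per well, RPMI/5% FBS. Exposure: 48 h at 37 °C following 2 h pre-incubation. Read: CellTiter-Glo luminescence; fitted concentration-response, curve class assigned.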
# TGFb SMAD3 inh: qHTS for Inhibitors of TGF-b; HepG2 CAGA-GFP TGF-b/SMAD3 reporter, GFP fluorescence, 18 h; TGF-beta stimulated, 500 pg/mL final; Potency, µM (highest dose often 46.1 µM), for inactives: top-dose activity, negative = inhibition, most hits filed as inhibitors; 1.2% of 410,000 active; further: potency means the concentration at half of the fitted maximal effect; on the % scale 0 is the no-effect control and ±100 the full control effect; nearly all actives have a fitted effect of over 65% in size
#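 Read-out: total well GFP (ex488/em500-530) summed from mean per-cell fluorescence. Cells: HEPG2 CAGA-GFP, 1% FBS DMEM, 18 h at 37 degrees C with 500 pg/mL final TGF-beta. Unstimulated wells served as the full-inhibition control; stimulated DMSO wells = 0%.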
# IL1B secr inh: qHTS for Inhibitors of Inflammasome Signaling: IL-1-beta AlphaLISA Primary Screen; THP-1 LPS/ATP IL-1B secretion, AlphaLISA, 16 h; active compounds read low; AID 743279, 2014; 4.7% of 360,000 active; activity change, % at 57.5 µM; in the data active means activity change below about -50%; inconclusive means mostly about -30% to -49%; further: on the % scale 0 is the no-effect control and ±100 the full control effect
#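 Secreted IL-1B measured by AlphaLISA bead assay after 16 h compound exposure of THP-1 cells; compounds (final up to 57.5 uM) added 1 h before LPS (250 ng/mL) and ATP (1.25 mM) stimulation; lower signal means less secretion.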
# Giardia kill: Small Molecules that selectively kill Giardia lamblia: qHTS | Giardia lamblia trophozoite viability | activity change, % at 7.66 µM, hits read low | 0.15% of 340,000 active | AID 540267, 2011; in the data active means activity change below about -80%; inconclusive means between about -30% and that limit;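 further: parasites exposed to compound for two days anaerobically before the ATP read; on the % scale 0 is the no-effect control and ±100 the full control effect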
#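 Trophozoite viability was measured as ATP-dependent luminescence, read 15-30 min after reagent addition. Before that, parasites at 100 cells/well were exposed to compounds for 48 h, anaerobically, at 37 deg C.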
# * marks the source's active call; other numbers are inactive results; ? = inconclusive; · = no result shown. Unless noted, the call rests on the fitted dose curve; in most records, active means well fitted curve in the direction sought with a large enough effect; inconclusive means small, poorly fitted or top-dose-only effect, or another doubt; inactive means no such curve, though single readings can be large; an effect the other way counts as inactive or inconclusive.
SMILES,HT1080NT lethal,HepG2 tox,HT1080 IDH1KD tx,TGFb SMAD3 inh,IL1B secr inh,Giardia kill
O=C(c1cc(Cl)ccc1Cl)N1CCc2ccccc21,-3%,-2%,-16%,-25%,-11,?
CC(C)Cc1oc(C(=O)O)cc1CN1CCOCC1,19%,-3%,10%,-19%,22,-3
Cc1ccc(-n2c(-c3ccccc3)c[n+]3c2CCC3)cc1,?,-14%,5.8µM*,-24%,-73*,-8
Cc1c(Cl)ccc2c(C(=O)NCCN3CCCCC3)cc(-c3ccccn3)nc12,?,-4%,23µM*,-26%,-97*,-12
C[C@H](CO)N1C[C@H](C)[C@@H](CN(C)Cc2ccc(Cl)c(Cl)c2)Oc2c(NC(=O)CCC(F)(F)F)cccc2C1=O,-24%,-92%,-14%,13µM*,-70*,7
COc1cccc(/C=C2\NC(=O)NC2=O)c1O,10%,2%,7%,-3%,-50*,-15
CCc1ccccc1NC(=O)CN1CCC(NC(=O)COC)CC1,3%,0%,4%,-20%,0,9
CC1CN(C(=O)[C@@H]2CCCN2S(=O)(=O)c2ccc(Cl)cc2)CC(C)O1 (stereo partly specified),5%,3%,-1%,-1%,-1,-3
O=c1cc(Cn2ccnc2)c2cc3c(cc2o1)CCC3,0%,-5%,2%,17%,0,-13
COc1cccc(C(=O)N/N=c2\oc3c(OC)cccc3cc2C(=O)NCc2ccccc2)c1,-9%,8%,0%,0%,0,-18
COc1c(Cl)cc(Cl)cc1/C=N/NC(=O)c1nnn(-c2nonc2N)c1CN1CCC(C)CC1,10%,-8%,-1%,-5%,-17,-16
CCc1nc2ccc(C(=O)Nc3cccc(NS(C)(=O)=O)c3)cn2c1N(C)C(=O)Cc1ccccc1,17%,3%,0%,21%,-87*,·
CCN1/C(=C/c2ccc3cc(C)ccc3[n+]2CC)Sc2ccccc21,5.8µM*,-84%,12µM*,132%,-100*,29
CCOC(=O)c1ccc(-c2ccc(/C=N/NC(=O)Cc3nnc(N)s3)o2)cc1,-1%,11%,-6%,2%,9,5
COc1ccc(CCNC(=O)CCCn2c(=O)c3ccccc3n(Cc3cccc(Cl)c3)c2=O)cc1OC,·,-37%,·,11µM*,·,·
O=S(=O)(NCC(c1ccco1)N1CCOCC1)c1ccc(Br)cc1 (stereo unspecified),·,-15%,·,-29%,·,·
CC(/C=C/c1ccc(N(C)C)cc1)=N\N=C1\NC(=O)CC(C(=O)Nc2ccccc2)S1 (stereo unspecified),-17%,2%,?,16µM*,-22,-7
O=C(c1cn(-c2ccccc2)nc1-c1cccs1)N1CCN(c2ccccc2)CC1,?,5%,7.1µM*,-1%,10,-7
C=CCn1c(N)c(C(=O)Nc2ccccc2)c2nc3ccccc3nc21,2%,-41%,-13%,20%,-62*,4
COc1ccc2sc(N(CCCN(C)C)C(=O)c3ccc(S(=O)(=O)N4CCc5ccccc5C4)cc3)nc2c1,?,-76%,?,16µM*,-118*,-2
Cc1ccc2nc(-c3ccccc3)c(CN3CCOCC3)n2c1,16%,-34%,19%,-17%,0,11
CCc1ccc(C)[n+](CC(=O)c2cccs2)c1,-5%,-19%,-3%,2%,-58*,6
N#Cc1c(Nc2ccccc2Cl)s[nH]c1=O,?,-143%,16µM*,0%,-59*,-13
COCCNc1nc(Oc2ccc(NC(C)=O)cc2)c2sc(-c3ccccc3)cc2n1,?,-58%,-6%,?,?,·
CCOC(=O)c1c(NC(C)=O)sc2c(OCC(O)CNC(C)(C)C)c(Br)ccc12 (stereo unspecified),?,11µM*,-28%,?,-72*,18
SMILES,HT1080NT lethal,HepG2 tox,HT1080 IDH1KD tx,TGFb SMAD3 inh,IL1B secr inh,Giardia kill
CC(=O)c1cc(C#N)c(SCc2ccccc2)nc1C,-5%,-26%,-1%,-3%,-12,20
Cc1ccc(C(=O)Nc2ccc(S(=O)(=O)NCc3ccco3)cc2)cc1,?,-3%,?,-2%,10,1
CCN1C(=O)/C(=C2/Sc3ccccc3N2CC)S/C1=N\c1ncn[nH]1,-14%,-18%,-2%,18%,-55*,8
COc1ccc(Cl)cc1C(=O)Nc1cccc(-c2ccc3nncn3n2)c1,4%,11%,13%,4%,-64*,-19
Cc1cccc(C)c1N=Nc1c(C)cc(O)cc1C,?,3%,21µM*,?,-89*,29
Oc1ccc(Cl)cc1C1C=C(c2ccc3c(c2)OCO3)NC(c2cc(Br)ccc2F)N1 (stereo unspecified),·,14µM*,·,7.9µM*,·,-20
COc1cccc2cc(C(=O)N3CC(C)OC(C)C3)c(=O)oc12 (stereo unspecified),-3%,-26%,8%,?,-13,-12
CC[C@@H]1CC=C[C@H]2[C@H]1C(=O)N(Cc1ccccc1)[C@H]2c1ccc(C(F)(F)F)cc1,-12%,-30%,-19%,?,38,34
Cc1cc(C)n2nc(-c3ccc(Cl)cc3)cc2n1,-12%,-75%,-5%,-12%,29,-18
CCC(=O)N1CCc2cc(S(=O)(=O)CCC(=O)NCCC3=CCCCC3)ccc21,-3%,-17%,-1%,1%,-16,10
CC(Sc1nnc(-c2ccccc2Br)n1-c1cccc(C(F)(F)F)c1)C(N)=O (stereo unspecified),14%,-2%,18%,6%,13,5
CN1/C(=C\C(=O)c2cncc(Br)c2)C(C)(C)c2ccccc21,-13%,-30%,-20%,4%,-51*,19
CCN1CCN(CCNC(=O)c2ccc(/C=C3/Sc4ccccc4N(Cc4cccc(Cl)c4)C3=O)cc2)CC1,15µM*,22µM*,?,?,-99*,8

# From PubChem
